From PubChem BioAssay (Tox21) come the findings set out here.

Inconclusive results are not listed. Entries that show only a call come without a potency. Activity calls are given as the source filed them. Calls come from the whole dose curve; as a rule, active = well fitted curve in the direction sought with a large enough effect in the repeat runs; inconclusive = weak or mixed curves; inactive = no such curve, though single readings can be large; an effect the other way counts as inactive or inconclusive.

Sequence of Cytochrome P450 1A2 (Homo sapiens) (P05177 whole entry, looked up): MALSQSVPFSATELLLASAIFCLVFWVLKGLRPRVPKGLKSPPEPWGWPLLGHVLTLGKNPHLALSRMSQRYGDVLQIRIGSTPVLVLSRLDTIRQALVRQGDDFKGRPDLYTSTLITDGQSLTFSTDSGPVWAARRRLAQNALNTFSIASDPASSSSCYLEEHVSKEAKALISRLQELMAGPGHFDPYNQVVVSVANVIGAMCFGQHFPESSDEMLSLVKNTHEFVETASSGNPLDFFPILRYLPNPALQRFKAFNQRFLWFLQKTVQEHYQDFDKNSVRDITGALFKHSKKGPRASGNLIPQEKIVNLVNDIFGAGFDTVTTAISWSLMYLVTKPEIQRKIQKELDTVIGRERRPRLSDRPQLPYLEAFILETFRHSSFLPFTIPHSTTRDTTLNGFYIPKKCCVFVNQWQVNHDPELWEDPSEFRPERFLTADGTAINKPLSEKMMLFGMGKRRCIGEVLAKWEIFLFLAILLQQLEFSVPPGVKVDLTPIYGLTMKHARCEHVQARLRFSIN
Sequence of Nuclear receptor subfamily 1 group I member 2 (Homo sapiens) (O75469 whole entry, looked up): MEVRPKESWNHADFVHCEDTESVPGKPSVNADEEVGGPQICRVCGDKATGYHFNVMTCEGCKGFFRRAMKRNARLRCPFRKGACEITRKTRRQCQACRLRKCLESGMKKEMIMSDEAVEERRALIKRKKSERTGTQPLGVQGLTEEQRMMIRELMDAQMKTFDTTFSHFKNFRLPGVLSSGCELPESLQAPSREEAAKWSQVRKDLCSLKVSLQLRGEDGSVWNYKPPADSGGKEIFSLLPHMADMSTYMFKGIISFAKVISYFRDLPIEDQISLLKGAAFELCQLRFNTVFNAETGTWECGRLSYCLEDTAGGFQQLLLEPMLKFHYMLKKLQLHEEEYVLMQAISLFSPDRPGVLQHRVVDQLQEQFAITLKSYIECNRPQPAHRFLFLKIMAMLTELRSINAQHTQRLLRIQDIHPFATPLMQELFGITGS
Sequence of Nuclear receptor subfamily 1 group I member 2 (Rattus norvegicus) (Q9R1A7 whole entry, looked up): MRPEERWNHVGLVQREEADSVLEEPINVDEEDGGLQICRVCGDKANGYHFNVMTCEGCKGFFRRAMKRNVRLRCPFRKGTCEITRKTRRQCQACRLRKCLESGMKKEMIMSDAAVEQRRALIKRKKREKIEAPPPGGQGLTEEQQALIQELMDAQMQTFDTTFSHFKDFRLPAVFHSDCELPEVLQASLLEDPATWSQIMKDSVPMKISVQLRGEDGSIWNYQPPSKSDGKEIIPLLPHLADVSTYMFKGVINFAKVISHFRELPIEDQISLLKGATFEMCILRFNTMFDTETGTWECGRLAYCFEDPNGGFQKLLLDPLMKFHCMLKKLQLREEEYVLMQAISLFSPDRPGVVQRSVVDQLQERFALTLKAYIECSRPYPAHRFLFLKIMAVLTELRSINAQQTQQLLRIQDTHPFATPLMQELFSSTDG

One experiment addresses Nuclear receptor subfamily 1 group I member 2 (Homo sapiens) (UniProt O75469). The experiment is described as follows: Human pregnane X receptor (PXR) small molecule agonists, qHTS assay (AID 1346982). Note: nearly all actives have a fitted effect of over 35% in size. Note: potency is the fitted concentration of half-maximal effect. The following applies: PXR-Luc HepG2, CYP3A4 luciferase reporter, 24 h; series mostly up to 92.4 µM. The essentials:
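Tox21 qHTS; PXR-Luc HepG2; compounds pinned from DMSO; 24 hr, 37 C; ONE-Glo luciferase detection, 30 min room temperature.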
Consider `O=C(O)c1cc2ccccc2nc1C(=O)O`, for which the Potency result was “inactive”.
Same read-out and setting: the value for `OCC(O)CN1CCN(c2ccccc2)CC1` (stereo not drawn) was “inactive”; that for `CCCc1ccc(O)cc1` was “inactive”; that for `COS(=O)(=O)O` was “inactive”.
The same measure, in the same setting: to `CCC(C)C(C)=O` (stereo not drawn) belongs “inactive”.
Still for that read-out and setting: the value for `CC(=O)CCc1ccc(OC(C)=O)cc1` was “inactive”; that for `Cc1ccc(C)c([N+](=O)[O-])c1` was “inactive”; that for `CCCC(=O)OCCC(C)CCC=C(C)C` (stereo not drawn) was “inactive”.
`CC1=C(C(=O)O)N2C(=O)[C@@H](NC(=O)[C@H](N)C3=CCC=CC3)[C@H]2SC1`: the Potency entry was “inactive”.
On the same count and under the same terms, to `COC(=O)c1cccc(Cl)c1` belongs “inactive”; to `CC(O)COC(C)(C)C` (stereo not drawn), “inactive”.
The same measure, in the same setting: to `NCCOCCN` belongs “inactive”; to `COC(=O)/C=C\C(=O)O`, “inactive”; to `C=CCCCCCCCCC(=O)OCCCC`, “inactive”.
On the same count and under the same terms, to `O=C1OCCO1` belongs “inactive”; to `OC1(c2ccc(Cl)cc2)CCNCC1`, “inactive”; to `Cn1c(=O)c2c(ncn2CCO)n(C)c1=O`, “inactive”.
Turning to `CCC(=O)CC`, the Potency entry is “inactive”.
On the same count and under the same terms, the value for `CCO[Si](CC)(OCC)OCC` was 15.4 µM (active).
Still for that read-out and setting: the value for `C[C@@H](O)C(=O)O` was “inactive”; that for `CC(=O)C1C(=O)C=C(C)OC1=O` (stereo not drawn) was “inactive”.
Still for that read-out and setting: the value for `Cc1c(N)cccc1Cl` was “inactive”; that for `CC(C)CO` was “inactive”.

The target in the next experiment is Nuclear receptor subfamily 1 group I member 2 (Rattus norvegicus) (UniProt Q9R1A7). The experiment is described as follows: Rat pregnane X receptor (rPXR) activation by small molecules, qHTS assay (AID 1346983). Note: nearly all actives have a fitted effect of over 20% in size. The following applies: rPXR luciferase reporter cells, One-Glo luminescence, 24 h; hits give high values. The method, boiled down:
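Cell-based rPXR luciferase reporter assay, 2,000 cells per well, rested 5hr at 37 C before compound addition in DMSO, then 24 hr at 37 C. One-Glo reagent was added and luminescence read after 30 min at room temperature.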
(In general: Quantitative high-throughput screening tests each substance at several concentrations.)
Regarding `CN1CCOC(c2ccccc2)c2ccccc2C1` (stereo not drawn), the max activation was -1.81% (inactive).
On the same count and under the same terms, to `CC(N)CCCC(C)(C)O` (stereo not drawn) belongs -1.43% (inactive); to `COc1c2occc2c(OC)c2c(=O)cc(C)oc12`, -1.72% (inactive).
For the molecule `CC(=O)O[C@@H]1CC2CCC1(C)C2(C)C` (stereo partly drawn), the max activation is -1.62% (inactive).
Same read-out and setting: to `CCn1cc(C(=O)O)c(=O)c2cnc(N3CCCC3)nc21` belongs -0.363% (inactive).

For a further experiment, the target named is Cytochrome P450 2D6 (Homo sapiens) (UniProt P10635). The experiment in a line: Cytochrome P450 Family 2 Subfamily D Member 6 (CYP2D6) small molecule antagonists: luciferase reporter qHTS assay (AID 1671196). Note: nearly all actives have a fitted effect of over 50% in size. Note: potency is the fitted concentration of half-maximal effect. Conditions: P450-Glo CYP2D6 enzyme assay, luciferin luminescence, 1 h; series mostly up to 115 µM. The essentials: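 Room-temperature luminescent CYP2D6 activity assay: compound preincubated 10 min with enzyme–substrate mix, NADPH-initiated reaction 1 h, detection reagent 20 min before reading.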
Sequence of Cytochrome P450 2D6 (Homo sapiens) (P10635 whole entry, looked up): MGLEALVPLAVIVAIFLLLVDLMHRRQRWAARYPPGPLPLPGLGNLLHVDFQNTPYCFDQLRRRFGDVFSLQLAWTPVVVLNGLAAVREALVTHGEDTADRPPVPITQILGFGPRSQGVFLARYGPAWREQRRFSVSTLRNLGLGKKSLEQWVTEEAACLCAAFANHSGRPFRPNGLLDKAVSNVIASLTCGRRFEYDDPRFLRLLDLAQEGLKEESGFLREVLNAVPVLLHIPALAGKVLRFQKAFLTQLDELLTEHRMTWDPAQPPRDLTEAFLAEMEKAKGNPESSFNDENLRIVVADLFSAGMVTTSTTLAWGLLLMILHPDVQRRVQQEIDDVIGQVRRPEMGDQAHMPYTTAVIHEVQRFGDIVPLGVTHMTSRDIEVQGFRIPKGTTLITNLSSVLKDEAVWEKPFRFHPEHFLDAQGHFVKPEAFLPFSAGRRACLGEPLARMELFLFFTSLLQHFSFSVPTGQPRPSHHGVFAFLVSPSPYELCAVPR
On the technique in general: Reporter assays use an easily measured gene product as a stand-in for the process of interest.
Consider `CC(=O)CC(=O)OC(C)(C)C`, for which the Potency entry is “inactive”.
Regarding `O=C=NCC1CCCC(CN=C=O)C1` (stereo not drawn), the Potency was 31.7 µM (active).
On the same count and under the same terms, to `CCCC(CC)c1ccccc1` (stereo not drawn) belongs “inactive”.
For `ONc1ccccc1`, the Potency entry is “inactive”.
Same read-out and setting: the value for `COc1c2occc2c(OC)c2c(=O)cc(C)oc12` was 12.3 µM (active); that for `CC/C=C\CCOC(=O)c1ccccc1O` was “inactive”.
Still for that read-out and setting: the value for `CC(=O)O[C@@H]1CC2CCC1(C)C2(C)C` (stereo partly drawn) was “inactive”.
On the same count and under the same terms, to `c1ccc2cnccc2c1` belongs 35.6 µM (active).
On to `CCn1cc(C(=O)O)c(=O)c2cnc(N3CCCC3)nc21`, for which the activity change, negative = inhibition was -1.62% [at 10.5 µM] (inactive).

The target of a further experiment is Cytochrome P450 2C19 (Homo sapiens) (UniProt P33261). The experiment in a line: Cytochrome P450 Family 2 Subfamily C Member 19 (CYP2C19) small molecule antagonists: luciferase reporter qHTS assay (AID 1671197). Note: nearly all actives have a fitted effect of over 65% in size. Note: potency is the fitted concentration of half-maximal effect. The following applies: P450-Glo CYP2C19 enzyme, luciferin luminescence, 1 h; series mostly up to 115 µM. The method, boiled down: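 Relative luminescence units recorded 20 min after the detection reagent stopped a 1 h, 37C CYP2C19 reaction on proluciferin substrate, which was started by NADPH regeneration following 10 min room-temperature compound preincubation; ketoconazole positive control.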
Sequence of Cytochrome P450 2C19 (Homo sapiens) (P33261 whole entry, looked up): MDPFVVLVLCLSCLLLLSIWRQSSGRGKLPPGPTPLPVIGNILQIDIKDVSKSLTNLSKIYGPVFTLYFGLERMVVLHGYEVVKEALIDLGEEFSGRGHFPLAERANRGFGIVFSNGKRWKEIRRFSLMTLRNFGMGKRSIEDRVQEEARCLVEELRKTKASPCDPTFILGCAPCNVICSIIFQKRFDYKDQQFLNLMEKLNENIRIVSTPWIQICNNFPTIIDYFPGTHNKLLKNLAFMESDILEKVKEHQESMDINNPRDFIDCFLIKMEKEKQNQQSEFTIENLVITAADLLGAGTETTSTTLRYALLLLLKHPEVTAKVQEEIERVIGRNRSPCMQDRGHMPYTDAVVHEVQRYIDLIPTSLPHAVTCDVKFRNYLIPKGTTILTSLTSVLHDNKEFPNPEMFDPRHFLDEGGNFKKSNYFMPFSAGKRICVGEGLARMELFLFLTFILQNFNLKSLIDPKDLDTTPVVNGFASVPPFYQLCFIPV
For the molecule `CC(=O)CC(=O)OC(C)(C)C`, the Potency entry is “inactive”.
For the molecule `O=C(O)c1cc2ccccc2nc1C(=O)O`, the Potency entry was “inactive”.
`CCC/C=C(\C=O)CC`: the Potency is 39.9 µM (active).
Still for that read-out and setting: the value for `CNCCS(=O)(=O)O` was “inactive”.
Still for that read-out and setting: the value for `COS(=O)(=O)O` was “inactive”.
The same measure, in the same setting: the value for `CC(N)CCCC(C)(C)O` (stereo not drawn) was “inactive”; that for `O=C=NCC1CCCC(CN=C=O)C1` (stereo not drawn) was 71 µM (active).
Consider `CCCC(CC)c1ccccc1` (stereo not drawn), for which the Potency entry is “inactive”.
Still for that read-out and setting: to `Cc1ccc(C)c([N+](=O)[O-])c1` belongs “inactive”.
Still for that read-out and setting: the value for `ONc1ccccc1` was 88.5 µM (active); that for `COc1c2occc2c(OC)c2c(=O)cc(C)oc12` was 3.47 µM (active).
Same read-out and setting: to `CC(=O)O[C@@H]1CC2CCC1(C)C2(C)C` (stereo partly drawn) belongs “inactive”; to `NCCOCCN`, 71 µM (active); to `COC(=O)/C=C\C(=O)O`, “inactive”.
On to `C=CCCCCCCCCC(=O)OCCCC`, for which the Potency is 56.4 µM (active).
Same read-out and setting: to `c1ccc2cnccc2c1` belongs “inactive”; to `OC1(c2ccc(Cl)cc2)CCNCC1`, 3.09 µM (active).
For the molecule `CCC(=O)CC`, the Potency entry is “inactive”.
On the same count and under the same terms, to `CCO[Si](CC)(OCC)OCC` belongs “inactive”.
For `CCn1cc(C(=O)O)c(=O)c2cnc(N3CCCC3)nc21`, the activity change, negative = inhibition was -11.6% [at 10.5 µM] (inactive).
Take `CC(C)C[C@@H]1[C@H](c2ccccc2)OC(=O)N1CCCN1CCCCCC1`: the Potency is 2.75 µM (active).
On the same count and under the same terms, the value for `CC(=O)C1C(=O)C=C(C)OC1=O` (stereo not drawn) was “inactive”; that for `Cc1c(N)cccc1Cl` was “inactive”.

The target of another experiment is Cytochrome P450 2C9 (Homo sapiens) (UniProt P11712). The experiment in a line: Cytochrome P450 Family 2 Subfamily C Member 9 (CYP2C9) small molecule antagonists: luciferase reporter qHTS assay (AID 1671198). Note: nearly all actives have a fitted effect of over 50% in size. Note: potency is the fitted concentration of half-maximal effect. Conditions: P450-Glo CYP2C9 enzyme assay, luciferin luminescence; series mostly up to 115 µM. The method, boiled down: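 CYP2C9 activity was measured with a P450-Glo proluciferin substrate. Enzyme–substrate mix was held with compound for 10 min at room temperature, then NADPH regeneration solution was added for 1 h at 37C. Luciferin product was read as luminescence.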
Sequence of Cytochrome P450 2C9 (Homo sapiens) (P11712 whole entry, looked up): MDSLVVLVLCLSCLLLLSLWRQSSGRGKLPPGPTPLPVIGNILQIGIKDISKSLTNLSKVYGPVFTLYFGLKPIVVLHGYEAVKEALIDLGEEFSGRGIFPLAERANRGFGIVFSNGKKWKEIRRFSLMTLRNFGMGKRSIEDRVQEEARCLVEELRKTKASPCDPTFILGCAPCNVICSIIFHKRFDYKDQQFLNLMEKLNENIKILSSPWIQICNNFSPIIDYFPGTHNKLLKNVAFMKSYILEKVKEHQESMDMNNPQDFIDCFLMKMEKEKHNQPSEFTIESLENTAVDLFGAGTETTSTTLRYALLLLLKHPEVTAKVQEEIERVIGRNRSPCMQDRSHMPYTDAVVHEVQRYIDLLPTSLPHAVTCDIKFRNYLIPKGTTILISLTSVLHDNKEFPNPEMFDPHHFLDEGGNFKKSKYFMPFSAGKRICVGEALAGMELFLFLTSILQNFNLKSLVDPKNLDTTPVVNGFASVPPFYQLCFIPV
Consider `CC(=O)CC(=O)OC(C)(C)C`, for which the Potency result is “inactive”.
Still for that read-out and setting: to `O=C(O)c1cc2ccccc2nc1C(=O)O` belongs “inactive”; to `CCC/C=C(\C=O)CC`, 63.3 µM (active).
As to `CNCCS(=O)(=O)O`, the Potency entry was “inactive”.
For `OCC(O)CN1CCN(c2ccccc2)CC1` (stereo not drawn), the Potency entry was “inactive”.
Still for that read-out and setting: to `COS(=O)(=O)O` belongs “inactive”; to `CCC(C)C(C)=O` (stereo not drawn), “inactive”; to `CC(N)CCCC(C)(C)O` (stereo not drawn), “inactive”.
Still for that read-out and setting: the value for `O=C=NCC1CCCC(CN=C=O)C1` (stereo not drawn) was 10 µM (active); that for `CCCC(CC)c1ccccc1` (stereo not drawn) was “inactive”.
As for `Cc1ccc(C)c([N+](=O)[O-])c1`, the Potency entry is “inactive”.
As for `CCCC(=O)OCCC(C)CCC=C(C)C` (stereo not drawn), the Potency is 20 µM (active).
On to `CC1=C(C(=O)O)N2C(=O)[C@@H](NC(=O)[C@H](N)C3=CCC=CC3)[C@H]2SC1`, for which the Potency entry was “inactive”.
The same measure, in the same setting: the value for `COC(=O)c1cccc(Cl)c1` was “inactive”; that for `COc1c2occc2c(OC)c2c(=O)cc(C)oc12` was 12.3 µM (active); that for `CC(=O)O[C@@H]1CC2CCC1(C)C2(C)C` (stereo partly drawn) was “inactive”.
Still for that read-out and setting: to `NCCOCCN` belongs “inactive”; to `COC(=O)/C=C\C(=O)O`, “inactive”.
Turning to `c1ccc2cnccc2c1`, the Potency entry is “inactive”.
Same read-out and setting: the value for `O=C1OCCO1` was “inactive”.
Take `Cn1c(=O)c2c(ncn2CCO)n(C)c1=O`: the Potency entry is “inactive”.
The same measure, in the same setting: the value for `CCC(=O)CC` was “inactive”; that for `C[C@@H](O)C(=O)O` was “inactive”.
As to `CC(C)CO`, the Potency entry is “inactive”.

Another experiment has as its target Cytochrome P450 1A2 (Homo sapiens) (UniProt P05177). The experiment in a line: Cytochrome P450 Family 1 Subfamily A Member 2 (CYP1A2) small molecule antagonists: luciferase reporter qHTS assay (AID 1671199). Note: nearly all actives have a fitted effect of over 50% in size. Note: potency is the fitted concentration of half-maximal effect. The following applies: P450-Glo CYP1A2 enzyme, luciferin luminescence, 1 h; series mostly up to 115 µM. The essentials:
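Room-temperature CYP1A2 reaction with proluciferin substrate: compounds added from DMSO, 10 min preincubation, NADPH regeneration for 1 h. Luciferin detection reagent then added; luminescence recorded as RLU.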
As to `CC(=O)CC(=O)OC(C)(C)C`, the Potency result is “inactive”.
Still for that read-out and setting: to `CCCc1ccc(O)cc1` belongs 44.8 µM (active); to `CC(=O)CCc1ccc(OC(C)=O)cc1`, 31.7 µM (active).
On to `CC(N)CCCC(C)(C)O` (stereo not drawn), for which the Potency entry was “inactive”.
Same read-out and setting: the value for `O=C=NCC1CCCC(CN=C=O)C1` (stereo not drawn) was “inactive”; that for `ONc1ccccc1` was 14 µM (active); that for `CCCC(=O)OCCC(C)CCC=C(C)C` (stereo not drawn) was 39.9 µM (active).
On the same count and under the same terms, to `CC/C=C\CCOC(=O)c1ccccc1O` belongs 31.7 µM (active).
Still for that read-out and setting: to `CC(=O)O[C@@H]1CC2CCC1(C)C2(C)C` (stereo partly drawn) belongs “inactive”.
Regarding `O=C1OCCO1`, the Potency was 42.2 µM (active).
Regarding `CC(C)C[C@@H]1[C@H](c2ccccc2)OC(=O)N1CCCN1CCCCCC1`, the Potency result was “inactive”.
With `C[C@@H](O)C(=O)O`, the Potency result was “inactive”.
For `Cc1c(N)cccc1Cl`, the Potency was 11.3 µM (active).
As to `CC(C)CO`, the Potency entry was “inactive”.
